Bioassay records deposited in PubChem BioAssay by Broad Institute.
CFTR F508del cor: correctors of CFTR F508del function in bronchial epithelial cells | activity (quench increase), % at 7.58 µM | CFBE cells, YFP halide quenching; stimulated with forskolin plus potentiator P3; % fluorescence drop versus neutral controls | AID 720511 | hit rate 0.36% among 350,000;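 active means mean added fluorescence quench of at least 8% versus neutral control, with both replicates also reaching 8%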;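 further: cells transiently co-express mutant CFTR-F508del with the halide-sensitive YFP; corrector assay measuring rescue of mutant channel to the surface after 24 h compound exposure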
C2C12 statin: suppressors of simvastatin-induced myotoxicity in C2C12 myotubes. hit rate 0.78% among 330,000. AID 602340. ATP luminescence, 48 h; scaled: DMSO 0, geranylgeraniol control 100. rescue of ATP level, % at 7.49 µM;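 active means mean ATP rescue above about 67%, or every replicate alone reaching that limit, limit read from the data, passing the limit was not always enough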;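 further: myotubes were challenged with 10 µM simvastatin during compound exposure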
ARNT TACC3 PPI: disruptors of human ARNT/TACC3 interaction; Q9Y6A5; AlphaScreen His-ARNT PAS-B/GST-TACC3 binding, luminescence; TACC3 fragment carries E629A point mutation; inhibition, % at 9.99 µM; hit rate 0.66% among 390,000;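 active means mean inhibition of replicates at least 50% and at least half of replicates each reaching 50%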;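 further: 0% = complete ARNT plus TACC3 wells and 100% = ARNT alone without TACC3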
PglD inh: PglD (C. jejuni) enzyme inhibition; purified PglD enzyme, DTNB colorimetric CoA detection; inhibition, % at 12.5 µM; hit rate 0.098% among 360,000; AID 602405; in the data active means inhibition above about 16%, passing the limit was not always enough
* = called active by the depositor. Most compounds without a hit are left out; they make up all but 1.4% or so of the library.

What do the screens show for `CC(=O)Nc1ccc2c(c1)C(=O)N(c1ccc(C)cc1)C2=O`?
C2C12 statin: 77*; ARNT TACC3 PPI: -5; PglD inh: -4

What do the screens show for `Cn1c(=O)c(N)c2c3c(c(Br)ccc31)C(=O)c1ccccc1-2`?
CFTR F508del cor: 11*; C2C12 statin: -31; ARNT TACC3 PPI: 8; PglD inh: -10

How did COc1ccc(N2COC3c4cccc5cccc(c45)C32)cc1 (configuration not stated) do in these assays?
C2C12 statin: 88*; ARNT TACC3 PPI: -17; PglD inh: 5

How did COc1ccccc1NS(=O)(=O)c1cc(-c2cnc(C3CC3)o2)ccc1C do in these assays?
CFTR F508del cor: 8.3*; C2C12 statin: -96; ARNT TACC3 PPI: 1; PglD inh: 0

Results for C/C(=N\NC(=O)c1ccccn1)c1ccc(Cl)cc1 ?
CFTR F508del cor: -3; PglD inh: -5

What do the screens show for `CCOc1nnc(C)c2c(C)n(-c3ccc(Cl)cc3)nc12`?
C2C12 statin: 119*; ARNT TACC3 PPI: 10; PglD inh: 17

How did OC(CC1CC12c1ccccc1-c1ncccc12)(c1ccccc1)c1ccccc1 (configuration not stated) do in these assays?
C2C12 statin: -5; ARNT TACC3 PPI: -1; PglD inh: 2

What do the screens show for `CO[C@@H]1CN(C)C(=O)c2cc(NC(=O)c3cnccn3)ccc2OC[C@@H](C)N(CCC(F)(F)F)C[C@H]1C`?
CFTR F508del cor: 0; C2C12 statin: -6; ARNT TACC3 PPI: -7; PglD inh: -2

What do the screens show for `O=C(CSc1n[nH]c(-c2ccccn2)n1)Nc1ccccc1F`?
CFTR F508del cor: 0; C2C12 statin: -2; ARNT TACC3 PPI: 54*; PglD inh: 2

Results for C[C@@H]1CCCCO[C@H](CN(C)S(=O)(=O)c2ccc(F)cc2)[C@H](C)CN([C@@H](C)CO)C(=O)c2cc(NS(C)(=O)=O)ccc2O1 ?
CFTR F508del cor: -1; C2C12 statin: 81*; ARNT TACC3 PPI: -2; PglD inh: 3

Results for Cn1c(SCC(=O)N/N=C/c2ccncc2)nc2ccccc21 ?
CFTR F508del cor: 2; ARNT TACC3 PPI: -3

How did O=C(NC1CCCCC1)N[C@H]1CC[C@H](CCNS(=O)(=O)c2ccccc2)O[C@H]1CO do in these assays?
CFTR F508del cor: 0; C2C12 statin: 0; ARNT TACC3 PPI: -15; PglD inh: 3

How did O=C(CN1CCN(S(=O)(=O)c2ccc(Cl)c(Cl)c2)CC1)N1CCCC1 do in these assays?
CFTR F508del cor: 11*; C2C12 statin: -6; ARNT TACC3 PPI: 8; PglD inh: 3

What do the screens show for `O=C(COC(=O)c1ccc([N+](=O)[O-])o1)NC1CCCCC1`?
CFTR F508del cor: 2; C2C12 statin: 9; ARNT TACC3 PPI: 30; PglD inh: -1

What do the screens show for `O=C(O)/C=C/c1cccnc1`?
CFTR F508del cor: 0; C2C12 statin: 4; ARNT TACC3 PPI: -6; PglD inh: 13

How did O=C(c1ccccn1)N1C[C@H]2[C@@H](c3ccccc31)[C@H](CO)N2C(=O)CC1CC1 do in these assays?
CFTR F508del cor: 0; C2C12 statin: 4; ARNT TACC3 PPI: 23; PglD inh: 1

How did COc1cc(-c2nc3ccc4ccccc4c3c3c2CCC3)cc(OC)c1OC do in these assays?
C2C12 statin: 94*; PglD inh: -2

What do the screens show for `C[C@@H]1CN([C@@H](C)CO)C(=O)c2cccc(NC(=O)C3CCCCC3)c2O[C@H]1CN(C)CC1CCCCC1`?
CFTR F508del cor: -2; C2C12 statin: 7; ARNT TACC3 PPI: 0; PglD inh: -2

Results for CCCCCCSc1cccc(-c2nc3ccc(C)cn3c2NC2CCCCC2)c1 ?
CFTR F508del cor: 4; C2C12 statin: 8; ARNT TACC3 PPI: 3; PglD inh: 3

What do the screens show for `CCCSC1=N/C(=C\c2ccsc2)C(=O)S1`?
C2C12 statin: 103*; ARNT TACC3 PPI: 7; PglD inh: -5

What do the screens show for `CCCCN1C(=S)SC(C)(C)C1/[N+]([O-])=C/c1cccnc1` (configuration not stated)?
C2C12 statin: 98*; ARNT TACC3 PPI: -7; PglD inh: -3

Results for C=CCNC(=O)c1ccc2nc(-c3ccccc3)c(-c3ccccc3)nc2c1 ?
ARNT TACC3 PPI: 4; PglD inh: 2

What do the screens show for `O=C(NCCOc1ccccc1F)c1cc([N+](=O)[O-])ccc1N1CCOCC1`?
CFTR F508del cor: 8.3*; C2C12 statin: -28; ARNT TACC3 PPI: -2; PglD inh: -4

Results for CCOc1cc(-c2noc(CCC(=O)NCCc3ccccc3)n2)ccc1OC ?
CFTR F508del cor: -2; C2C12 statin: 18; ARNT TACC3 PPI: -2; PglD inh: 3

Results for Cn1cc(/C=C/C(=O)c2ccccc2)c2ccccc21 ?
CFTR F508del cor: 2; C2C12 statin: 7; ARNT TACC3 PPI: 0; PglD inh: -4

How did O=c1[nH]c(CN2CCCCC2)nc2c1C1(CCCCC1)Cc1ccccc1-2 do in these assays?
C2C12 statin: 91*; ARNT TACC3 PPI: -5; PglD inh: 2

How did COc1ccc(Cc2nnc(Nc3ccccc3)s2)cc1Br do in these assays?
CFTR F508del cor: 1; C2C12 statin: 77*; PglD inh: 9

Results for CC(=O)c1ccc(NC(=O)c2ccc(CNc3c(N4CCCC4)c(=O)c3=O)cc2)cc1 ?
CFTR F508del cor: 5; ARNT TACC3 PPI: -2; PglD inh: -3

How did COc1ccc(S(=O)(=O)Nc2ccc3c(c2)C(=O)N([C@H](C)CO)C[C@H](C)[C@@H](CN(C)C(=O)NC(C)C)OCCCC[C@@H](C)O3)cc1 do in these assays?
CFTR F508del cor: -1; ARNT TACC3 PPI: -3; PglD inh: 2

What do the screens show for `CC(C)NC(=O)Nc1ccc2c(c1)C(=O)N([C@@H](C)CO)C[C@H](C)[C@H](CN(C)Cc1ccccc1)O2`?
CFTR F508del cor: 0; C2C12 statin: 77*; ARNT TACC3 PPI: -4; PglD inh: -1

What do the screens show for `S=C(NCc1ccccn1)Nc1cccc(Cl)c1`?
C2C12 statin: -8; ARNT TACC3 PPI: 1; PglD inh: -3

How did COc1ccc(C(=O)Nc2n[nH]c(-c3ccncc3)n2)cc1 do in these assays?
C2C12 statin: 107*; ARNT TACC3 PPI: -1; PglD inh: -6

How did Cc1cc(C)nc(N(C#N)Cc2cccc(Cl)c2)n1 do in these assays?
CFTR F508del cor: 11*; ARNT TACC3 PPI: 11

Results for O=C(Nc1ccccc1)N1CCCCN2[C@H](C1)[C@H](c1ccc(Br)cc1)[C@@H]2CO ?
CFTR F508del cor: -3; C2C12 statin: 95*; ARNT TACC3 PPI: -4; PglD inh: 6
